Potency and affinity values are given separately.
Experiments:
Klebsiella pneumoniae = settings: Concentration 20 uM; ASSAY_TEST Inhibition of Bacterial Growth; detection method Absorption (OD600); MEDIA CAMHB; plate type 384well; NBS; CORNING #3640; time 18 hr
Candida albicans = settings: 20 µM
Cryptococcus neoformans = settings: Concentration 20 uM; ASSAY_TEST Inhibition of Fungal Growth; detection method Resazurin; Absorption (OD600-OD570); plate type 384well; NBS; CORNING #3640

Row | SMILES | Inhibition (Klebsiella pneumoniae) | Inhibition (Candida albicans) | Inhibition (Cryptococcus neoformans)
1 | CCc1ccc(CCOc2ccc(CC3SC(=O)NC3=O)cc2)nc1.Cl (centres undefined) [PIOGLITAZONE HYDROCHLORIDE] | 2.41% | 2.58% | -2.27%
2 | CC(C)(C)NC[C@H](O)COc1nsnc1N1CCOCC1.O=C(O)/C=C\C(=O)O [TIMOLOL MALEATE] | 6.73% | -1.73% | -3.81%
3 | CN1CCCC(n2nc(Cc3ccc(Cl)cc3)c3ccccc3c2=O)CC1.Cl (centres undefined) [AZELASTINE HYDROCHLORIDE] | -1% | 4.45% | 4.19%
4 | CCC1=C(C)CN(C(=O)NCCc2ccc(S(=O)(=O)NC(=O)N[C@H]3CC[C@H](C)CC3)cc2)C1=O [GLIMEPIRIDE] | 11.97% | 1.98% | -2.89%
5 | Cl.Clc1ccccc1CN1CCc2sccc2C1 [TICLOPIDINE HYDROCHLORIDE] | -0.77% | 1.25% | -6.79%
6 | C[C@]12CCC(=O)C=C1CC[C@@H]1[C@@H]2[C@@H](O)C[C@@]2(C)[C@H]1CC[C@]2(O)C(=O)CO [HYDROCORTISONE] | 5.06% | 1.65% | -3.64%
7 | Cl.Clc1ccc2nsnc2c1NC1=NCCN1 [TIZANIDINE HYDROCHLORIDE] | 10.36% | 3.84% | -1.24%
8 | CC(C)(C)NCC(O)COc1cccc2c1CC(O)C(O)C2 (centres undefined) [NADOLOL] | 10.61% | 1.18% | -8.66%
9 | CNCCCC12CCC(c3ccccc31)c1ccccc12.Cl [MAPROTILINE HYDROCHLORIDE] | 10.44% | 3.58% | -10.89%
10 | CN(CCO)CC(O)Cn1cnc2c1c(=O)n(C)c(=O)n2C.O=C(O)c1cccnc1 (centres undefined) [XANTHINOL NIACINATE] | 12.07% | 0.26% | -2.36%
11 | COc1cc(C(=O)NS(=O)(=O)c2ccccc2C)ccc1Cc1cn(C)c2ccc(NC(=O)OC3CCCC3)cc12 [ZAFIRLUKAST] | 3.3% | 0.8% | 1.96%
12 | Cc1ccc(S(=O)(=O)NC(=O)NN2CCCCCC2)cc1 [TOLAZAMIDE] | -1.58% | -0.09% | -7.48%
13 | C[C@]12CC[C@@H]3c4ccc(O)cc4CC[C@H]3[C@@H]1CC[C@@H]2O [ESTRADIOL] | 5.27% | 5.91% | -4.05%
14 | CN1C(=O)CC[C@H]1c1cccnc1 [COTININE] | 5.32% | 4.46% | -1.87%
15 | Nc1ccn([C@@H]2O[C@H](CO)[C@@H](O)[C@@H]2O)c(=O)n1 [CYTARABINE] | 5.64% | 2.79% | -8.77%
16 | Nc1nc(=O)c2nc(CNc3ccc(C(=O)N[C@@H](CCC(=O)O)C(=O)O)cc3)cnc2[nH]1 [FOLIC ACID] | 12.05% | 1.12% | -7.28%
17 | CCN1CCC[C@H]1CNC(=O)c1cc(S(N)(=O)=O)ccc1OC [LEVOSULPIRIDE] | 18.7% | 2.16% | 2.98%
18 | C[C@@H]1C[C@H]2[C@@H]3CCC4=CC(=O)C=C[C@]4(C)[C@@]3(F)[C@@H](O)C[C@]2(C)[C@H]1C(=O)CO [DESOXIMETASONE] | 9.74% | 2.64% | 2.06%
19 | COc1cc([C@@H]2c3cc4c(cc3[C@@H](O[C@@H]3O[C@@H]5CO[C@@H](C)O[C@H]5[C@H](O)[C@H]3O)[C@H]3COC(=O)[C@H]23)OCO4)cc(OC)c1O [ETOPOSIDE] | 4.81% | 0.59% | -6.14%
20 | CSc1ccc2c(c1)N(CCC1CCCCN1C)c1ccccc1S2.Cl (centres undefined) [THIORIDAZINE HYDROCHLORIDE] | 9.7% | 4.12% | 4.01%
21 | CC(C)Cc1ccc(C(C)C(=O)O)cc1 (centres undefined) [IBUPROFEN] | -1.68% | 13.3% | -3.38%
22 | C#C[C@]1(O)CC[C@H]2[C@@H]3CCc4cc(O)ccc4[C@H]3CC[C@@]21C [ETHINYL ESTRADIOL] | 16.78% | 2.87% | -5.67%
23 | Nc1nc(O)c2ncn(CCC(CO)CO)c2n1 [PENCICLOVIR] | 17.55% | 0.56% | -9.17%
24 | NS(=O)(=O)c1cc2c(cc1Cl)NCNS2(=O)=O [HYDROCHLOROTHIAZIDE] | 14.61% | 2.05% | -7.59%
25 | CC1=C(/C=C/C(C)=C/C=C/C(C)=C/C(=O)O)C(C)(C)CCC1 [TRETINOIN] | 14.57% | 2.93% | -0.54%
26 | C[C@H]1O[C@@H](O[C@H]2[C@@H](O)C[C@H](O[C@H]3[C@@H](O)C[C@H](O[C@H]4CC[C@@]5(C)[C@H](CC[C@@H]6[C@@H]5C[C@@H](O)[C@]5(C)C(C7=CC(=O)OC7)CC[C@]65O)C4)O[C@@H]3C)O[C@@H]2C)C[C@H](O)[C@@H]1O (some centres undefined) | 10.13% | 4.95% | -6%
27 | OCCN1C[C@H](O)[C@@H](O)[C@H](O)[C@H]1CO [MIGLITOL] | 11.67% | 2.16% | 1.09%

Row | SMILES | Inhibition (Klebsiella pneumoniae) | Inhibition (Candida albicans) | Inhibition (Cryptococcus neoformans)
28 | COC(=O)CCc1ccc(OCC(O)CNC(C)C)cc1.Cl (centres undefined) [ESMOLOL HYDROCHLORIDE] | 3.48% | 1.99% | -7.33%
29 | NNCCc1ccccc1.O=S(=O)(O)O [PHENELZINE SULFATE] | 6.23% | 4.34% | -10.12%
30 | CN(C)CC[C@@H](c1ccc(Br)cc1)c1ccccn1.O=C(O)/C=C\C(=O)O [DEXBROMPHENIRAMINE MALEATE] | -0.14% | 1.43% | -3.8%
31 | O.OC[C@H]1O[C@@H](n2cnc3c(NC4CCCC4)nc(Cl)nc32)[C@@H](O)C1O (some centres undefined) | 3.81% | 1.81% | -4.95%
32 | CC(N)C12CC3CC(CC(C3)C1)C2.Cl (centres undefined) [RIMANTADINE HYDROCHLORIDE] | 8.19% | 2.89% | -3.72%
33 | CC(=O)[C@@]1(O)CC[C@H]2[C@@H]3C[C@H](C)C4=CC(=O)CC[C@]4(C)[C@H]3CC[C@@]21C | 2.71% | 2.87% | -0.94%
34 | O=C1[C@H](CC[C@H](O)c2ccc(F)cc2)[C@@H](c2ccc(O)cc2)N1c1ccc(F)cc1 [EZETIMIBE] | 2.21% | -1% | -1.78%
35 | O=C(O)COCCN1CCN([C@H](c2ccccc2)c2ccc(Cl)cc2)CC1 [LEVOCETIRIZINE] | 20.22% | 0.53% | 0.71%
36 | CC(C)NCC(O)c1ccc(NS(C)(=O)=O)cc1.Cl (centres undefined) [SOTALOL HYDROCHLORIDE] | -0.96% | 5.09% | 3.23%
37 | O=c1c(-c2ccccc2)c1-c1ccccc1 [DIPHENCYPRONE] | -5.06% | 5.88% | 10.54%
38 | O=C(NCCO[N+](=O)[O-])c1cccnc1 [NICORANDIL] | 15.28% | 1.66% | -0.1%
39 | C[C@H](N[C@@H](CCc1ccccc1)C(=O)O)C(=O)N1CCC[C@H]1C(=O)O [ENALAPRILAT ANHYDROUS] | 8.45% | 2.99% | 1.01%
40 | C[C@]12C=CC(=O)C=C1CC[C@@H]1[C@@H]2[C@@H](O)C[C@@]2(C)[C@H]1CC[C@]2(O)C(=O)COC(=O)CCC(=O)[O-].[Na+] [PREDNISOLONE SODIUM SUCCINATE] | 6.54% | -0.07% | 1.35%
41 | CCOC(=O)C1(CCCCCCOc2ccc(Cl)cc2)CO1 (stereo not drawn) [rac-ETOMOXIR] | 8.69% | 1.76% | -1.88%
42 | CN1CCCCC1CCN1c2ccccc2Sc2ccc([S+](C)[O-])cc21.O=S(=O)(O)c1ccccc1 (centres undefined) [MESORIDAZINE BESYLATE] | -1.64% | 4.29% | 2.61%
43 | N[C@@H]1CONC1=O [CYCLOSERINE] | 12% | 1.72% | -5.65%
44 | CCN(CC)C(=O)[C@]1(c2ccccc2)C[C@@H]1CN.Cl [1R,2S-MILNACIPRAN HYDROCHLORIDE] | 12.52% | 0.44% | -10.1%
45 | COC(=O)C1=C(C)NC(C)=C(C(=O)OCCN(C)Cc2ccccc2)C1c1cccc([N+](=O)[O-])c1.Cl (centres undefined) [NICARDIPINE HYDROCHLORIDE] | -5.88% | 0.94% | -9.15%
46 | CCCc1nc(C(C)(C)O)c(C(=O)OCc2oc(=O)oc2C)n1Cc1ccc(-c2ccccc2-c2nnn[nH]2)cc1 [OLMESARTAN MEDOXOMIL] | 5.33% | 4.08% | -0.73%
47 | CC[C@H](C)C(=O)O[C@H]1CCC=C2C=C[C@H](C)[C@H](CC[C@@H]3C[C@@H](O)CC(=O)O3)[C@H]21 [MEVASTATIN] | 5.3% | 24.7% | -2.39%
48 | Nc1ccc2cn[nH]c2c1 | 2.93% | 4.22% | 6.83%
49 | NC(Cc1cc(I)c(Oc2ccc(O)c(I)c2)c(I)c1)C(=O)O (centres undefined) [RATHYRONINE] | 9.96% | 2.19% | -1.85%
50 | CN1CCN(C2=Nc3cc(F)ccc3Cc3ccccc32)CC1 [FLUPERLAPINE] | 11.17% | 3.99% | -6.37%
51 | CC(C)[C@H]1CC[C@H](C(=O)N[C@H](Cc2ccccc2)C(=O)O)CC1 [NATEGLINIDE] | 12.08% | 4.05% | -0.58%
52 | C=C(CC)C(=O)c1ccc(OCC(=O)O)c(Cl)c1Cl [ETHACRYNIC ACID] | 8.53% | 21.1% | -8.91%
53 | Cc1ccsc1C(=CCCN1CCC[C@@H](C(=O)O)C1)c1sccc1C.Cl [TIAGABINE HYDROCHLORIDE] | 9.25% | 1.98% | -3.18%

Reference: ChEMBL document CHEMBL4513141, “CO-ADD screening of NIH (USA) - Clinical Collection” (2021)
